Results as given in ChEMBL document CHEMBL2218924, “A broad activity screen in support of a chemogenomic map for kinase signalling research and drug discovery” (Biochem J, 2013).

Key:
[1] = molecular target: Ephrin type-A receptor 5 (Homo sapiens) (UniProt P54756); conditions: at 1 µM
[2] = molecular target: Ephrin type-A receptor 5 (Homo sapiens) (UniProt P54756); conditions: at 10 µM
[3] = molecular target: T1, Ephrin type-B receptor 1 (Homo sapiens) (UniProt P54762); conditions: at 1 µM
T1 sequence (whole entry): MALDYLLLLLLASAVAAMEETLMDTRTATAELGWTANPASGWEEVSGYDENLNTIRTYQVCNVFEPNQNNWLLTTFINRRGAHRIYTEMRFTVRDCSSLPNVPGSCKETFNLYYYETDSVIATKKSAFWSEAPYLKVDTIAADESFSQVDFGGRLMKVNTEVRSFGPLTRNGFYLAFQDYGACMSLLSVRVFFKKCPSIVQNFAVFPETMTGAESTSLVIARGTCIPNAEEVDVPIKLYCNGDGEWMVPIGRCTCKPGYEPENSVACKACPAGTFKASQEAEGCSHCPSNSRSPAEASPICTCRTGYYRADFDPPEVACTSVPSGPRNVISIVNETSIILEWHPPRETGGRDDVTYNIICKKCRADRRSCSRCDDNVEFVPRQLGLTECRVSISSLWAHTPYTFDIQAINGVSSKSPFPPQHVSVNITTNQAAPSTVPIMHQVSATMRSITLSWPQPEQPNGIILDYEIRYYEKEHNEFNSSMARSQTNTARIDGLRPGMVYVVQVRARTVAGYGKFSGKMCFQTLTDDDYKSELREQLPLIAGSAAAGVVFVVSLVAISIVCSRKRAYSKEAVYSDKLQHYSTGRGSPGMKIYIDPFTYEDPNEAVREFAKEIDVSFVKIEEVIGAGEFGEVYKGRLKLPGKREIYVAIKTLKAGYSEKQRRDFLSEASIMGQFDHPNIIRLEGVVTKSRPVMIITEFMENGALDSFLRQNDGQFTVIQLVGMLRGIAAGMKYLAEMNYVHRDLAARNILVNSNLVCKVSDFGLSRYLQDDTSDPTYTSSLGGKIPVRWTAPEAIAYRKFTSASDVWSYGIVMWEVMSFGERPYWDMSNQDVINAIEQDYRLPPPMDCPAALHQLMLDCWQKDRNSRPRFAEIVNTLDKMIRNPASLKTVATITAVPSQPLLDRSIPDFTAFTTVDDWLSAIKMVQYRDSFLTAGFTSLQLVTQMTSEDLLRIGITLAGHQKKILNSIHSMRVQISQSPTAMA

[4] = molecular target: T2, Ephrin type-B receptor 3 (Homo sapiens) (UniProt P54753); conditions: at 1 µM
T2 sequence (whole entry): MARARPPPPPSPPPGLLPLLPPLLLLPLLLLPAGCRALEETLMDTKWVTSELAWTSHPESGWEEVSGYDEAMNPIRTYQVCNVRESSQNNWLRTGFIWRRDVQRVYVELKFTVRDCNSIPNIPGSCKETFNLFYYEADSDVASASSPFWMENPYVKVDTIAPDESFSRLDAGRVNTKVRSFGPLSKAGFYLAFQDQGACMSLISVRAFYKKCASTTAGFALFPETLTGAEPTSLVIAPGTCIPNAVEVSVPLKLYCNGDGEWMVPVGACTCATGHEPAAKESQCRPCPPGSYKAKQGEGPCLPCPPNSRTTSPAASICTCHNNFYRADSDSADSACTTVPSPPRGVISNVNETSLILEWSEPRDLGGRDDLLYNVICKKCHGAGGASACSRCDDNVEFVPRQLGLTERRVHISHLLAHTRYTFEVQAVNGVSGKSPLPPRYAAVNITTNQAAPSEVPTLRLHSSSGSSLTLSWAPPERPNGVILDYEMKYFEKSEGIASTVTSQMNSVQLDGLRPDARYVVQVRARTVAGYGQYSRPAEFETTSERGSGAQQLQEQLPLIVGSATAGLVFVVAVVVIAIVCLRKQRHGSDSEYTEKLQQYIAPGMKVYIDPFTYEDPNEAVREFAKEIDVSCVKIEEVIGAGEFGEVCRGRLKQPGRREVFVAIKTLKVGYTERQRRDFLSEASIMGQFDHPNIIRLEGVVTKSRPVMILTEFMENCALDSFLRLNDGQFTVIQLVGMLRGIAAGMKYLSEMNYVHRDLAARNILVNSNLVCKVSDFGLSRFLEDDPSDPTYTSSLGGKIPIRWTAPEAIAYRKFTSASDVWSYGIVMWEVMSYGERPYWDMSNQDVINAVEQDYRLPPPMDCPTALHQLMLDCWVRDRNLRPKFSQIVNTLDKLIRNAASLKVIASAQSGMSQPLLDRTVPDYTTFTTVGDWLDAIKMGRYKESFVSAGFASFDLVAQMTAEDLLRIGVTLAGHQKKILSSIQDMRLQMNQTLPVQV

[5] = molecular target: T2, Ephrin type-B receptor 3 (Homo sapiens); conditions: at 10 µM
[6] = molecular target: Focal adhesion kinase 1 (Homo sapiens) (UniProt Q05397); conditions: at 1 µM
Chain of Focal adhesion kinase 1 (Homo sapiens) (Q05397 2-1052 limits assumed): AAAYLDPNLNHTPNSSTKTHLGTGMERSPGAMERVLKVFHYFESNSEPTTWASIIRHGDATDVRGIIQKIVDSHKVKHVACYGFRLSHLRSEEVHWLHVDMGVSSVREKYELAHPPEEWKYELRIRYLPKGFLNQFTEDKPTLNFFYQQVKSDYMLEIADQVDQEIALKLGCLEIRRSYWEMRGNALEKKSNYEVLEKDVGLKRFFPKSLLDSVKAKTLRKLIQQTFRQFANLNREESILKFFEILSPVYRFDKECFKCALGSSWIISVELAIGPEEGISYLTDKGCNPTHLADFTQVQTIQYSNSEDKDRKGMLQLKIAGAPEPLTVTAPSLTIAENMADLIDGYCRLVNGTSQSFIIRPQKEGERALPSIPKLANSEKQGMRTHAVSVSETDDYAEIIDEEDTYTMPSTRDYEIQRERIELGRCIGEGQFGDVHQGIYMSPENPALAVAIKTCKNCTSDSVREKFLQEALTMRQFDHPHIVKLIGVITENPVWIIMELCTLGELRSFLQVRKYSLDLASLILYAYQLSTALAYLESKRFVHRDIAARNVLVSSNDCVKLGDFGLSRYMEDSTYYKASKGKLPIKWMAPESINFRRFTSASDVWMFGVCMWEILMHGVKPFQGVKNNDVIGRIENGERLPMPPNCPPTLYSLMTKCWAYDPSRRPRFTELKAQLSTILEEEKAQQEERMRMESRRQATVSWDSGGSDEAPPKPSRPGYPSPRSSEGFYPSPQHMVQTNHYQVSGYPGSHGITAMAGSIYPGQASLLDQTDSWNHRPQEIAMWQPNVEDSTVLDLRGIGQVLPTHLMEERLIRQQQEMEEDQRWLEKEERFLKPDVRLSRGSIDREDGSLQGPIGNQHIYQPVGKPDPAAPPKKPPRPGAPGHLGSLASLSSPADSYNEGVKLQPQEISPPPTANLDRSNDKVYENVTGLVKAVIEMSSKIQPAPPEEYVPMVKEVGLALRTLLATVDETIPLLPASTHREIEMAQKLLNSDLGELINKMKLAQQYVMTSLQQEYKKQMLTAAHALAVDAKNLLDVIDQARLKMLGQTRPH

[7] = molecular target: Ephrin type-A receptor 7 (Homo sapiens) (UniProt Q15375); conditions: at 1 µM
Chain of Ephrin type-A receptor 7 (Homo sapiens) (Q15375 28-998 limits assumed): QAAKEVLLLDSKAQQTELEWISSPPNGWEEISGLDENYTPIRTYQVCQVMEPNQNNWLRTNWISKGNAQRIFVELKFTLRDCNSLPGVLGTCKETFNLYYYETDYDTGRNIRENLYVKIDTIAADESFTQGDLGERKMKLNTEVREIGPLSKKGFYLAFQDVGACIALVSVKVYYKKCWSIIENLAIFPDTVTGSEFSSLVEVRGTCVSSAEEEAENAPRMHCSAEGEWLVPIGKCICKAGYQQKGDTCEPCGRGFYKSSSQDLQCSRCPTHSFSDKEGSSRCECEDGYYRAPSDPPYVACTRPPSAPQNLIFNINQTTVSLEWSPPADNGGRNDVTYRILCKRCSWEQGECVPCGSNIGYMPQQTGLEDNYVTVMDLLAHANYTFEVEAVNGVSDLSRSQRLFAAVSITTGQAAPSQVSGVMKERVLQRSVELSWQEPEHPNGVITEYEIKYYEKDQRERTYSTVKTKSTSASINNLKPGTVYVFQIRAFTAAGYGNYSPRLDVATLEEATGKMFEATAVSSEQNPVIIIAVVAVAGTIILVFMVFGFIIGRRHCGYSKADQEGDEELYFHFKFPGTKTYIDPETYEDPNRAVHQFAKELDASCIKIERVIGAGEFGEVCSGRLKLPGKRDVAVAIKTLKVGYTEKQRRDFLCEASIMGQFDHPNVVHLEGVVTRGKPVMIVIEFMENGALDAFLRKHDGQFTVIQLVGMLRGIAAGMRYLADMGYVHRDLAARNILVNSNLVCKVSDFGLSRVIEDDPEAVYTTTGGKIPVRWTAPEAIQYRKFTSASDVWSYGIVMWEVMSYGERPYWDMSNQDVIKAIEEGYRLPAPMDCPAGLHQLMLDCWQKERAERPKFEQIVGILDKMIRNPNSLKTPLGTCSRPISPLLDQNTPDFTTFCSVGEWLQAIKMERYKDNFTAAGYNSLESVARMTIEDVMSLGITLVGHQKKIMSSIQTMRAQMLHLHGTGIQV

[8] = molecular target: Ephrin type-A receptor 7 (Homo sapiens) (UniProt Q15375); conditions: at 10 µM
[9] = molecular target: T3, Ephrin type-A receptor 8 (Homo sapiens) (UniProt P29322); conditions: at 10 µM
T3 sequence (whole entry): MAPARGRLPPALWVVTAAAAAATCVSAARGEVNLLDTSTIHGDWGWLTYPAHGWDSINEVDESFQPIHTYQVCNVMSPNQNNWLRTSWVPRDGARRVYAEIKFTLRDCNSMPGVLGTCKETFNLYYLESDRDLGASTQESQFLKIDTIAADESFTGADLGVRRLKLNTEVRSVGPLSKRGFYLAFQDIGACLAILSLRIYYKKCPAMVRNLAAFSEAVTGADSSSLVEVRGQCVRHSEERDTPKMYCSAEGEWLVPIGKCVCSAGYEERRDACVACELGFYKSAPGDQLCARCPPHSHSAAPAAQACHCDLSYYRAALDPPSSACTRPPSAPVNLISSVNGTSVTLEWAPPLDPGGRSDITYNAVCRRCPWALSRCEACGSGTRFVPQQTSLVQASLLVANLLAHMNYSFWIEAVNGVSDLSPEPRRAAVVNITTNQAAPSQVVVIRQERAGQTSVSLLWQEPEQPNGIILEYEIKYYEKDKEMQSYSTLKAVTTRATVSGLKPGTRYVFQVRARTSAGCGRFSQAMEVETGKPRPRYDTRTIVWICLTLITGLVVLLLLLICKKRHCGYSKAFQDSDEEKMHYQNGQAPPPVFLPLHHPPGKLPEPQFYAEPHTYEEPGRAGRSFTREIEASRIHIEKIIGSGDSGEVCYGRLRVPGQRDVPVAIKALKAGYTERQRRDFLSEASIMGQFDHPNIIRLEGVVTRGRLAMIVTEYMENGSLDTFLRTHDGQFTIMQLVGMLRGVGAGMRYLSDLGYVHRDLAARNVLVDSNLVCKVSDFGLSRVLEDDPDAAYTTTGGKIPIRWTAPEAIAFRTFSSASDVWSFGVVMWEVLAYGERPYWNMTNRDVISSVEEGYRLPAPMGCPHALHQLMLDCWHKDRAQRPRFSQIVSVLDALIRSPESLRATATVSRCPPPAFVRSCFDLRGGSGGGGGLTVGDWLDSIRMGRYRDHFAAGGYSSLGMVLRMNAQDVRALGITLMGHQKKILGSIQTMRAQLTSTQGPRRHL

[10] = molecular target: T1, Ephrin type-B receptor 1 (Homo sapiens); conditions: at 10 µM
[11] = molecular target: T4, Ephrin type-B receptor 2 (Homo sapiens) (UniProt P29323); conditions: at 10 µM
T4 sequence (whole entry): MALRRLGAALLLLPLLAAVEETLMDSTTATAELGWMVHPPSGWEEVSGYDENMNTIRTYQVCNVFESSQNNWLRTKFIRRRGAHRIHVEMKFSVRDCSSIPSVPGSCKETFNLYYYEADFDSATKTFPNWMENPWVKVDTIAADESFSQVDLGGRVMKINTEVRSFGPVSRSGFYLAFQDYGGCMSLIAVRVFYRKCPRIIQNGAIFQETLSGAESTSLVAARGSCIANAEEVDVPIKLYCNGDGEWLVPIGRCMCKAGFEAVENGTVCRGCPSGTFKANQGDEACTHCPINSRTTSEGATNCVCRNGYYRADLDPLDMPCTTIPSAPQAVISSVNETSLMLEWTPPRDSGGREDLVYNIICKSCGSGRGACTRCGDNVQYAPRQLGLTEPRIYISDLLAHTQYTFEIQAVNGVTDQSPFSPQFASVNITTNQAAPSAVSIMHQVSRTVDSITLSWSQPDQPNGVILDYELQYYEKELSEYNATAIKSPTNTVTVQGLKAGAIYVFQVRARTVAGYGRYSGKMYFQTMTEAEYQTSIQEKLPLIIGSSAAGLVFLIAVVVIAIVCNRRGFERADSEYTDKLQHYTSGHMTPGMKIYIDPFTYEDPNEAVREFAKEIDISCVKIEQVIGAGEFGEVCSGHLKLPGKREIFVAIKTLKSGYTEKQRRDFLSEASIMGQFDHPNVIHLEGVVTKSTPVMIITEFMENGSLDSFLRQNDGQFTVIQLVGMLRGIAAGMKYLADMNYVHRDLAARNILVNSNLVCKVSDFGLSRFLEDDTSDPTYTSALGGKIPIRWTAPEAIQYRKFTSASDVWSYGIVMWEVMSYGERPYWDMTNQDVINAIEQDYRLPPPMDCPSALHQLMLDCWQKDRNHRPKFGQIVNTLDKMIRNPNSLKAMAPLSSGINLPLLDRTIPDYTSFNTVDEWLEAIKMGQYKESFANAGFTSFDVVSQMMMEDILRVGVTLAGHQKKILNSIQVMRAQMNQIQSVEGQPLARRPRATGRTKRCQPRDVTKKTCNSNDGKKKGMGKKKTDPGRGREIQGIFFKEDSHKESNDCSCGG

[12] = molecular target: T5, Ephrin type-B receptor 4 (Homo sapiens) (UniProt P54760); conditions: at 1 µM
T5 sequence (whole entry): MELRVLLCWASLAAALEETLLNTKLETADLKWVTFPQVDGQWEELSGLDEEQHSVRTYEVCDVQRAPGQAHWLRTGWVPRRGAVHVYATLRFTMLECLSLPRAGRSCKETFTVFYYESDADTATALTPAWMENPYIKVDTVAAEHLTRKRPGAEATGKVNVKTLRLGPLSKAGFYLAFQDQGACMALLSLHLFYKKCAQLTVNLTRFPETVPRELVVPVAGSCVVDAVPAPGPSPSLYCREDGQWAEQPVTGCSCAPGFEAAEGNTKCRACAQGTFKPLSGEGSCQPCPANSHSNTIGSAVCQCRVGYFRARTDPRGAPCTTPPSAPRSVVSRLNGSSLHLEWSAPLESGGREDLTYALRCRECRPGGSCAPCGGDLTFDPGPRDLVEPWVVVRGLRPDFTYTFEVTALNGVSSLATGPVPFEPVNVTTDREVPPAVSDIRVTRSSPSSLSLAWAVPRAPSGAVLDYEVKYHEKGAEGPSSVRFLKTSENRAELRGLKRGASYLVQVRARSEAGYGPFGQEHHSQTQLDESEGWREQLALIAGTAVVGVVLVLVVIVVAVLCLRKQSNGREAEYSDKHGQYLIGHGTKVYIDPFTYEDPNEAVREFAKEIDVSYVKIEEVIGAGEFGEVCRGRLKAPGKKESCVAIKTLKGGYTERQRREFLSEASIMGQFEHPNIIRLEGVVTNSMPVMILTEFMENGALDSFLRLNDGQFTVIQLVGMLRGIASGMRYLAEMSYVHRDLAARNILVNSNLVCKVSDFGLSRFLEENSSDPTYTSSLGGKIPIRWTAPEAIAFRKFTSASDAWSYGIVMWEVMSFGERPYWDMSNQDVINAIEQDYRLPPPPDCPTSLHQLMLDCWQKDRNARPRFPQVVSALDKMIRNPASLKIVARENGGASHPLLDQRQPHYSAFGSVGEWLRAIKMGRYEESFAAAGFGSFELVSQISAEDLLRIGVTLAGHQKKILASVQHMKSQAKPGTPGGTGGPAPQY

[13] = molecular target: T5, Ephrin type-B receptor 4 (Homo sapiens); conditions: at 10 µM
[14] = molecular target: Receptor tyrosine-protein kinase erbB-4 (Homo sapiens) (UniProt Q15303); conditions: at 1 µM
Chain of Receptor tyrosine-protein kinase erbB-4 (Homo sapiens) (Q15303 whole entry): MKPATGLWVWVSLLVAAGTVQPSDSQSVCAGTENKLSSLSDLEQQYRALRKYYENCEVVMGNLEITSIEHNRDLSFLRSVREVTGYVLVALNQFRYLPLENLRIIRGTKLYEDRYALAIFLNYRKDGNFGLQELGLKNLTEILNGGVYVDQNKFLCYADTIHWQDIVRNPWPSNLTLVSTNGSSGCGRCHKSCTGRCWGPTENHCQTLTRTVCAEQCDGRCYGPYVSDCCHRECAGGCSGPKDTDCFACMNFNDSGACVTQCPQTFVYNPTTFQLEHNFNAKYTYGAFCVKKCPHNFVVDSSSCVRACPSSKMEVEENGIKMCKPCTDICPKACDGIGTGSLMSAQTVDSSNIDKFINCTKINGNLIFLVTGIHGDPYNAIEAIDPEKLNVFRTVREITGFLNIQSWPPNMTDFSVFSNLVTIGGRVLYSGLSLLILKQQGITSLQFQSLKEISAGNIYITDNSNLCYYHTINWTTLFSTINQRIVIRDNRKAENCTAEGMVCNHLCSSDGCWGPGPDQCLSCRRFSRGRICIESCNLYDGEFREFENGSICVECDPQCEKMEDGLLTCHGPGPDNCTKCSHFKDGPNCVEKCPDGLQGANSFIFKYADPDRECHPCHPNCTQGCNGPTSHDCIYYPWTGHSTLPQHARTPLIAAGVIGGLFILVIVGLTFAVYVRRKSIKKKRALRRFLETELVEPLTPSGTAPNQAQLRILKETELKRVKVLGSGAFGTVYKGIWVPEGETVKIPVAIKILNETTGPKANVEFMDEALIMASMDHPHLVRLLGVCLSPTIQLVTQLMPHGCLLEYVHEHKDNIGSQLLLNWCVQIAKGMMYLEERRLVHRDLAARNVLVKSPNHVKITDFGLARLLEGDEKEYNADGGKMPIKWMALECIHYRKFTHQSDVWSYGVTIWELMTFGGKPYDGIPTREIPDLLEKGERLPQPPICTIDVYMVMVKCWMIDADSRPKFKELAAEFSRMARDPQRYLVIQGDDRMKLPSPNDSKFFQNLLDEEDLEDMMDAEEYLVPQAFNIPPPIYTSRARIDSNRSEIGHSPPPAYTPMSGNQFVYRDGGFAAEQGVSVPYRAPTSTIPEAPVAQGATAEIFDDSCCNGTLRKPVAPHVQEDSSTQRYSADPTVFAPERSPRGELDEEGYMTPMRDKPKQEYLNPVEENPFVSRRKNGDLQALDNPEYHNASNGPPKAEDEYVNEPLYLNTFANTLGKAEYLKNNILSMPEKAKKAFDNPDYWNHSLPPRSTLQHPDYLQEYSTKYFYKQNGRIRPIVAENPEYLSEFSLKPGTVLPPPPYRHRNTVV

[15] = molecular target: Receptor tyrosine-protein kinase erbB-4 (Homo sapiens) (UniProt Q15303); conditions: at 10 µM

Chain of Ephrin type-A receptor 5 (Homo sapiens) (P54756 whole entry): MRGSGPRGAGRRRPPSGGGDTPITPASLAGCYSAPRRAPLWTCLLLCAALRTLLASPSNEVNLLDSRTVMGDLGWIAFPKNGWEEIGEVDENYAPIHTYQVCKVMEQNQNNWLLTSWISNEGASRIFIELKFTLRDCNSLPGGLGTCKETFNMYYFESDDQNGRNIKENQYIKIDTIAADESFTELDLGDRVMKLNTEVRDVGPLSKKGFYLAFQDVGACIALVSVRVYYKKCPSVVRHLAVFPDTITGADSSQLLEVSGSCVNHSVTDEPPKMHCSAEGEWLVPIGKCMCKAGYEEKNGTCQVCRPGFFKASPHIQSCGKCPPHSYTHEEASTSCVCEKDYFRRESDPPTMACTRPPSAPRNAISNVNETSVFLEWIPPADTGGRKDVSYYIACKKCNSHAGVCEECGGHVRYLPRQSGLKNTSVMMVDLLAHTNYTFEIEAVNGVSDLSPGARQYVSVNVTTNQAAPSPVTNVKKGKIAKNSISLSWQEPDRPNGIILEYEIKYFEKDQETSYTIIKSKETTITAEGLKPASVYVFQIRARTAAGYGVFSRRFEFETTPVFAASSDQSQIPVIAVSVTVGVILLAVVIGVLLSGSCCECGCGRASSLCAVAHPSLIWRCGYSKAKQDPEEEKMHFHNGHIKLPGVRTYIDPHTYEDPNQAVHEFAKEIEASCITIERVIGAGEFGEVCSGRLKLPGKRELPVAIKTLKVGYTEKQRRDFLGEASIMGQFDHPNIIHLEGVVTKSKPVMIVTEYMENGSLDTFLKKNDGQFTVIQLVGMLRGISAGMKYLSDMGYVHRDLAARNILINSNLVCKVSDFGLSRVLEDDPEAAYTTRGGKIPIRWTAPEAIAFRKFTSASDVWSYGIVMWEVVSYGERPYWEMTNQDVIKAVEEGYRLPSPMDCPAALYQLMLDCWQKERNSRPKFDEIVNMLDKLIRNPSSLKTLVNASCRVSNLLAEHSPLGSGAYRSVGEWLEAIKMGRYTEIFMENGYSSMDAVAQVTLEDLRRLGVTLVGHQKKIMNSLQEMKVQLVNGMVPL

SMILES: Oc1cccc(-c2nc(N3CCOCC3)c3oc4ncccc4c3n2)c1
- residual activity [1]: 98%
- residual activity [2]: 124%
- residual activity [3]: 95%
- residual activity [4]: 116% (inactive)
- residual activity [5]: 123%
- residual activity [6]: 144%

SMILES: O=C(c1cc2cc(O)ccc2[nH]1)c1cc2cc(O)ccc2[nH]1
- residual activity [1]: 78%
- residual activity [2]: 32%
- residual activity [7]: 83%
- residual activity [8]: 66%
- residual activity [9]: 73%
- residual activity [10]: 28%
- residual activity [11]: 24%
- residual activity [5]: 126%
- residual activity [12]: 72%
- residual activity [13]: 13%
- residual activity [14]: 73%
- residual activity [15]: 63%
- residual activity [6]: 112%
